Consider 35 molecules from PubChem BioAssay.

For the experiment, the target named is Torsin-1A (Homo sapiens) (UniProt O14656). As to the kind of experiment: small-molecule binders of mutant TOR1A in lysate, primary screen, cell lysate, small-molecule microarray, COS7 lysate, 635/667 nm fluorescence (AID 1150).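 Also: score pools 667 nm emission and signal to noise measuring lysate protein binding.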 Particulars: COS7 hTOR1A mutant lysate, 635 nm fluorescence, higher = more signal.
Chain of Torsin-1A (Homo sapiens) (O14656 whole entry, looked up): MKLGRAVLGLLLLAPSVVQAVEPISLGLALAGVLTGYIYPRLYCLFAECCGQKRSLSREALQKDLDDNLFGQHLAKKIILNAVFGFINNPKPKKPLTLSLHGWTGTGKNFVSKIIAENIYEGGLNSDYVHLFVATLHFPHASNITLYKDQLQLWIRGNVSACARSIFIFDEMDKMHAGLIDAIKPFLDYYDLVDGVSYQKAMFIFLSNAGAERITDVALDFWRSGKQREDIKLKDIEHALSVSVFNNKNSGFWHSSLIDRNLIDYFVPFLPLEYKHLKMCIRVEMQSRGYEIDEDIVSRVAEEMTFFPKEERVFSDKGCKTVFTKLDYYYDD
`O=C1OCC=C[C@H]2OC34C=CCN(c5ccc(Cl)cc5)C(=O)[C@H]3N(CCCCCO)C(=O)[C@@H]4[C@@H]12` (stereo not given in full) had a composite z-score of 2.22.
Under `CC(C)(C)OC(=O)CC[C@]1(C(=O)NCCN2CCOCC2)N=C(c2ccc(OCCCO)cc2)O[C@H]1c1ccccc1N=[N+]=[N-]` stands 1.28; under `COC(=O)C1(Cc2ccccc2)C=C2C(=C(c3ccccc3)C(=O)C2C)CN1` (stereo not given), 0.47; under `COc1cc(CO)cc(I)c1O[C@H]1C=C(C(=O)NCCO)C[C@@H](N(CC2CCCCC2)C(=O)c2ccc(C(F)(F)F)cc2)[C@@H]1O`, 0.0547.
Under `COc1ccc([Si](C)(C)[C@H]2[C@H](CCn3cc(CCO)nn3)O[C@@]3(C(=O)N(Cc4ccc(N5C(=O)c6cccc7cccc5c67)cc4)c4ccccc43)[C@@H]2C)cc1` stands 0.238; under `CC=CC(O)C1C=CC2C(=O)N(C)C(=O)C2N1Nc1ccc([N+](=O)[O-])cc1[N+](=O)[O-]` (stereo not given), -0.297; under `COCCCNC(=O)[C@]1(Cc2ccccc2N=[N+]=[N-])N=C(c2ccc(OCCCO)cc2)O[C@@H]1c1ccccc1N=[N+]=[N-]`, 0.605.
Then `[N-]=[N+]=NCc1ccccc1C[C@@]1(C(N)=O)N=C(c2ccc(OCCCO)cc2)O[C@@H]1c1ccccc1CN=[N+]=[N-]`, with 0.335.
`O=C1NC(=O)C2C1C=CC(C(O)c1ccc3c(c1)OCO3)N2Nc1ccccn1` (stereo not given) yielded a composite z-score of 0.05.
Molecule `O=C1C[C@]2(c3ccc([N+](=O)[O-])cc3)C(=O)N(Cc3ccccc3)c3cc(CO)ccc3[C@H]2N1CC12CC3CC(CC(C3)C1)C2` yielded a composite z-score of 0.263.
The molecule `COc1cc2c(cc1OC)CN(C(=O)[C@H]1[C@@H]3C(=O)O[C@@H](c4ccccc4)[C@@H](c4ccccc4)N3[C@@H](c3ccc(OCCO)cc3)[C@]13C(=O)Nc1ccc(C#CCCO)cc13)CC2` displayed a composite z-score of 0.764.
The molecule `CC(C)NC(=O)[C@@]1(C)c2ccccc2C(=O)N(C(C)C)[C@H]1c1ccc(CO)cc1` came in with a composite z-score of -2.55.
Under `C=CCC(OC(C)=O)[C@@H]1[C@@H](N(Cc2cc3ccccc3o2)C(=O)Cc2ccc(F)cc2)c2cc(OCCCO)ccc2N1C(=O)c1ccc2ccccc2n1` (stereo not given in full) stands -0.226; under `O=C1O[C@@H](c2ccccc2)[C@@H](c2ccccc2)N2[C@@H](c3ccc(O)cc3)[C@]3(C(=O)Nc4ccc(C#CCCO)cc43)[C@@H](C(=O)Nc3nc4ccccc4s3)[C@H]12`, 0.897; under `C=C(CCCC)/C(=C/C[C@@H](OC(C)=O)c1ccc(CO)o1)c1cc(C(=O)OC)ccc1OC`, 0.371.
Under `O=C1OC[C@@H](c2ccccc2)N2CC(/C=C/c3ccccc3)=CC12` (stereo not given in full) stands -1.31; under `CCOC(=O)[C@H]1C/C=C/C[C@H](C(=O)OCC)C(=O)O[C@H]2[C@@H](OC)O[C@H](CO)[C@@H](OC(=O)CCc3ccccc3)[C@@H]2OC1=O`, -0.532.
Under `[N-]=[N+]=Nc1ccccc1C[C@@]1(C(=O)O)N=C(c2ccc(OCCCO)cc2)O[C@@H]1c1ccccc1` stands 0.779; under `CC(C)(C)N1CC=CC23O[C@@H]4C=CCOC(=O)[C@@H]4[C@H]2C(=O)N(CCCO)[C@@H]3C1=O` (stereo not given in full), -0.0267.
In turn, `COC1(C)CN(Cc2ccccc2Br)[C@H](/C=C/c2ccccc2)[C@H](Cc2ccccc2)O1` (stereo not given in full) displayed a composite z-score of 0.357.
Then `O=C(N1CCCCC1)[C@@]1(Cc2ccccc2)COC(c2ccc(OCCCO)cc2)=N1`, with 0.67; and `COC(=O)[C@@]1(Cc2ccc(F)cc2)[C@H]2c3cc(C(=O)N4CCCC4)n(CCc4c[nH]c5ccc(OC)cc45)c3C[C@H]2CN1C(=O)c1ccccc1`, with 0.736; and `[N-]=[N+]=Nc1ccccc1[C@@H]1OC(c2ccc(OCCCO)cc2)=N[C@]1(CCS(=O)(=O)c1ccccc1)C(=O)NCCN1CCOCC1`, with 1.15.
On to `CN1C(=O)C2C=CC(C(O)c3c(F)cccc3Cl)N(Nc3ccccc3)C2C1=O` (stereo not given), for which the composite z-score is -0.562.
`COC(=O)[C@@]1(Cc2ccccc2)[C@H]2c3cc(C(=O)N4CCCC4)[nH]c3C[C@H]2CN1C(=O)c1ccccc1` had a composite z-score of 0.246.
Under `NCCCCCCNC(=O)[C@H]1C[C@H]2C(=O)N[C@@H](Cc3ccccc3)C(=O)N2[C@H]1c1ccc(O)cc1` stands 0.394; under `C[N+](C)(C)CCCC[C@@H]1NC(=O)[C@@H]2C[C@H](C(=O)O)[C@H](c3ccc(O)cc3)N2C1=O`, -0.909; under `C=C(CCCC)C(=O)CC[C@@H](OC(=O)c1cccnc1)c1ccccc1OCCO`, 0.781.
Then `O=C1O[C@@H](c2ccccc2)[C@@H](c2ccccc2)N2[C@@H](c3ccccc3OCCO)[C@]3(C(=O)Nc4ccccc43)[C@@H](C(=O)NC[C@H](O)c3ccccc3)[C@H]12`, with 0.297.
Then `CC(C)(C)OC(=O)CC[C@]1(C(=O)O)N=C(c2ccc(OCCCO)cc2)O[C@H]1c1ccccc1`, with 0.113; and `C=C(/C=C/CNS(=O)(=O)c1ccc(C)cc1)[C@H](O)[C@H]1CCCN1S(=O)(=O)c1ccccc1[N+](=O)[O-]`, with 0.388.
Molecule `CCOC(=O)C1=CC[C@@H](c2ccccc2C(F)(F)F)N(S(=O)(=O)c2ccc(C)cc2)C1` had a composite z-score of 2.07.
Then `CN(C)CCCN1C(=O)[C@@]2(c3ccc([N+](=O)[O-])cc3)CC(=O)N(CC34CC5CC(CC(C5)C3)C4)[C@@H]2c2ccc(CO)cc21`, with -0.17; and `CN1C2C=C(CCCO)C(C3C(=O)N(C(N)=O)C(=O)C32)C1c1cccs1` (stereo not given), with 0.429.
The molecule `CCOC(=O)C1=CC[C@@H](c2ccc([N+](=O)[O-])cc2)N(S(=O)(=O)c2ccc(C)cc2)[C@H]1c1ccccc1` came in with a composite z-score of 0.763.
